In all, about 16,000 compounds went through this assay and about 5,100 (32%) were called active. Another 25% or so got no clear call; they are omitted. This is one part of the list. Unmarked numbers belong to inactive results. Calls follow the shape of the dose curve; as a rule, active = well fitted curve in the direction sought with a large enough effect; inconclusive = small, poorly fitted or top-dose-only effect, or effect the other way; inactive = no such curve, though single readings can be large or run the other way.
Target: Cytochrome P450 3A4 (Homo sapiens) (UniProt P08684)
Assay: Cytochrome panel assay with activity outcomes
Conditions: recombinant CYP, pro-luciferin dealkylation, luminescence, p450-cyp3a4; series mostly up to 57.1 µM; activity, negative = inhibition: at the top concentration
% is scaled to controls: 0 for no effect and ±100 for the full control effect.

Chain of Cytochrome P450 3A4 (Homo sapiens) (P08684 whole entry, looked up): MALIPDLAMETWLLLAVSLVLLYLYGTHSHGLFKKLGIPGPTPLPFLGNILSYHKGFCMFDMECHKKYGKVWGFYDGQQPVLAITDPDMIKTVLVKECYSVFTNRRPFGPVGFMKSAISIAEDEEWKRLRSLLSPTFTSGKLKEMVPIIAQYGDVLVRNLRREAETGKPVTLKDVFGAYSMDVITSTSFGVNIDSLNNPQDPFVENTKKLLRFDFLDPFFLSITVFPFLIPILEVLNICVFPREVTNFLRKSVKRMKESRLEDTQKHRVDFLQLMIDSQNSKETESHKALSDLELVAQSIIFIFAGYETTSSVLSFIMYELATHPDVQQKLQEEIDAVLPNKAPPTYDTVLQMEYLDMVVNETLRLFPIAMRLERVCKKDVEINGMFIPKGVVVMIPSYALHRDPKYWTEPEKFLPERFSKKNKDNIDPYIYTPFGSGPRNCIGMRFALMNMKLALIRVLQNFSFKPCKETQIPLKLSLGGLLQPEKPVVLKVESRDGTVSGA

SMILES | activity, negative = inhibition | AC50
CN1CCN(NC(=O)c2cccc(F)c2)CC1 | -1.37% | 
O=C(O)c1cc(=O)cc(C(=O)O)[nH]1 |  | inactive
Cc1ccc(S(=O)(=O)NC(=O)c2cccn2C)cc1 | 20.6% | 
Cc1nn(-c2ccccc2)c(-c2ccccc2)c1C(=O)O | -1.38% | 
CS(=O)(=O)Nc1cccc(-c2ccc3ncnc(NC4CC4)c3c2)c1 |  | 6.31 µM (active)
CC(=O)c1ccc(-n2nnnc2SCC(=O)Nc2cccc(NC(=O)c3ccco3)c2)cc1 |  | 3.98 µM (active)
COc1ccccc1CNc1ccnc(-c2ccc(C(=O)N(C)C)cc2)n1 |  | 25.1 µM (active)
COc1ccc(C(=O)OC(C)CN2CCN(C)CC2)cc1OC (stereo unspecified) | 3.07% | 
COc1ccc2[nH]cc(CCNc3ccnc(-c4ccc(N(C)C)cc4)n3)c2c1 |  | 5.01 µM (active)
O=c1c(-c2ccccc2)nc2cncnc2n1C1CC1 | -32.8% | 
O=c1oc2c(CN3CCOCC3)c(O)ccc2c2ccccc12 | -4.65% [at 2.29 µM] | 
Cc1cc2nc(C3CCCN(C(=O)NCc4ccccc4)C3)[nH]c2cc1C (stereo unspecified) |  | 10 µM (active)
COc1cc(Br)cc2cc(C(=O)NCC3CCCO3)c(=O)oc12 (stereo unspecified) | -9.38% | 
O=C(c1cccc(F)c1)N1CCC2(CCCN(C(c3ccccc3)c3ccccc3)C2)CC1 | -29.9% | 
CC(=O)Nc1ccc([N+](=O)[O-])cn1 | 3.23% | 
Cc1cc([N+](=O)[O-])c(C)c(Br)c1C | -7.05% [at 11.4 µM] | 
O=C(Nc1cccc(F)c1)N1CCCC2(CCNCC2)C1 |  | 15.8 µM (active)
CCN=C(N)CSS(=O)(=O)O | -8.49% [at 11.4 µM] | 
CCn1c(COc2ccccc2)nnc1SCC(=O)c1cccc([N+](=O)[O-])c1 |  | 12.6 µM (active)
O=C(NC(=S)NNC(=O)c1cccs1)c1ccco1 | -0.791% [at 2.29 µM] | 
Cc1oc(-c2cccc(Cl)c2)[n+]([O-])c1C | 1.66% | 
COc1ccc(NC(=O)N2CCCC3(CCNCC3)C2)cc1 |  | 25.1 µM (active)

SMILES | activity, negative = inhibition | AC50
CN(C)c1ccc(-c2nc(N(C)C)c3ccccc3n2)cc1 |  | 12.6 µM (active)
CCc1ccc(NC(=O)Cn2nc(C(F)(F)F)c3c2CCC3)cc1 |  | 12.6 µM (active)
Nc1cc(C(=O)O)[nH]c(=O)n1 | -11.2% [at 11.4 µM] | 
CCOC(=O)C(C)n1cnc2c(oc3ccccc32)c1=O (stereo unspecified) | 7.52% | 
NC(=O)CCCC1=NS(=O)(=O)c2ccccc2N1 | -25.6% | 
COc1cccc(-c2nc(NCc3ccccc3OC)c3ccccc3n2)c1 |  | 3.98 µM (active)
Cc1noc(COc2ccc(OCc3nc(C)no3)cc2)n1 | -5.47% | 
O=C(CCn1nc(-c2ccc(Cl)cc2)c2ccccc2c1=O)NCCN1CCOCC1 |  | 7.08 µM (active)
COc1ccc(-n2nnnc2SCC(=O)Nc2ccccc2)cc1 |  | 14.1 µM (active)
NCCCC(=O)O | -1.16% | 
COC(=O)C1CC1C(NC(=O)[C@H]1CCCCN1)c1ccccc1 (stereo partly specified) |  | 10 µM (active)
Cc1cccc(NC(=S)NNC(=O)CC(C)O)c1C (stereo unspecified) | -9.46% | 
Cc1cccc(Cn2cnc3c(NS(C)(=O)=O)c(C)c(C)cc32)c1 |  | 2 µM (active)
O=C(O)c1ccc(OCc2ccccc2)c(Cl)c1 | -32.8% [at 11.4 µM] | 
COc1ccc(-n2nc(C(=O)NCC(=O)Nc3ccccn3)c3ccccc3c2=O)cc1 |  | 3.55 µM (active)
Cc1ccc(NC(=S)Nc2nc(CC(=O)Nc3ccccc3)cs2)cc1 |  | 6.31 µM (active)
COc1ccc(C(=O)c2ccccc2)cc1Br | -25.9% | 
Cc1cccc(N2CCN(CC(=O)Nc3ccc(-n4cnnn4)cc3)CC2)c1C | -1.5% | 
COc1cc(C2C(C(=O)OCCC#N)=C(C)NC3=C2S(=O)(=O)c2ccccc23)cc(OC)c1OC (stereo unspecified) |  | 5.01 µM (active)
c1cncc(-c2cncnc2NCc2cccs2)c1 |  | 2 µM (active)
O=C(O)c1c(-c2c3ccc(=O)cc-3oc3cc(O)ccc23)cc2ccccc2c1-c1ccccc1 | -8.67% [at 11.4 µM] | 
CC(=O)NC1=NC(=O)CS1 | -4.9% | 

SMILES | activity, negative = inhibition | AC50
COc1cccc(-c2cc(NCc3cccs3)ncn2)c1 |  | 7.94 µM (active)
COC(=O)N1CCC2(CC1)CN(c1cccc(-c3ccccc3)c1)C2 | 4.17% | 
COC(=O)N1CCC[C@@]2(CCN(c3ccccn3)C2)C1 | -29.4% | 
O=c1[nH]n(-c2cccc(Cl)c2)c2ncccc12 | -16.8% | 
COC(=O)c1ccccc1NC(=O)c1ccc(F)cc1 | -21% | 
CCOC(=O)N1CCN(S(=O)(=O)c2ccc3[nH]cc(C(=O)O)c(=O)c3c2)CC1 | -14.5% | 
c1ccc(-c2nnn(CCN3CCCCC3)n2)cc1 | -9.98% [at 11.4 µM] | 
CCN1C(=O)C(CC(=O)Nc2ccc(Br)cc2)N(CCCc2ccccc2)C1=S (stereo unspecified) |  | 2.51 µM (active)
CCOC(=O)CSc1nnc(Cc2ccccc2)n1-c1cccc(Cl)c1 |  | 2 µM (active)
CN(C)c1ncc2nc(-c3cccs3)c(=O)n(CCc3ccccc3)c2n1 | -19% | 
COc1cccc(/C=N/NC(=O)c2nc(-c3ccccc3)cc(-c3ccccc3)n2)c1 | 11.4% | 
COc1ccccc1CN1CCCC2(CCN(C(=O)c3cnccn3)CC2)C1 |  | 15.8 µM (active)
O=C(O)c1cc2cc(Cl)ccc2oc1=O | -15.1% | 
CC(C)CO[C@H](c1ccc2c(c1)OCO2)[C@H](C)Br |  | 3.16 µM (active)
CC(C)[C@H](N)c1nnc(SCc2ccc(Cl)cc2)o1 |  | 1.58 µM (active)
COc1ccc(Br)cc1/C=C/C(=O)Nc1c(C)cccc1C |  | 4.47 µM (active)
COc1ccc(CNc2cc(-c3ccccc3Cl)ncn2)c(OC)c1 |  | 6.31 µM (active)
Cc1ccccc1-c1nc(CS(=O)CC(=O)NCCN2CCN(Cc3ccccc3)CC2)c(C)o1 (stereo unspecified) |  | 7.08 µM (active)
CCCn1c(N)c(C(=O)CSc2nc(C)cs2)c(=O)n(C)c1=O |  | 6.31 µM (active)
COc1ccc(CC(=O)NCc2ccccn2)cc1OC | -4.2% [at 2.29 µM] | 
COc1ccc(CNc2ncncc2-c2cccc(C#N)c2)c(OC)c1 |  | 0.316 µM (active)
CCSC[C@@H](N)C(=O)O | -3.53% [at 11.4 µM] | 
